Screens from PubChem BioAssay.
A selection: hits, their analogues and other compounds. The true share with any hit is near 19%.
HT1080NT lethal – qHTS for induction of synthetic lethality in tumor cells producing 2HG: qHTS for the HT-1080-NT fibrosarcoma cell line | Potency, µM (top dose mostly 46.1 µM), inactives show at the highest dose activity, negative = less viability, most hits filed as cytotoxic | HT-1080-NT fibrosarcoma viability, CellTiter-Glo ATP luminescence, 48 h | 1.6% of 360,000 active;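 also: NT is the 2HG producing partner of a matched IDH1 knockdown line; 0% = DMSO-treated cells and -100% = media-only wells without cells; nearly all actives have a fitted effect of over 55% in size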
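Compounds were tested in concentration-response format on HT-1080-NT cells for 48 hours at 37 degrees C. Cell viability came from CellTiter-Glo luminescence; curves were classified by r2, response magnitude and activity.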
TDP1 cell noCPT – qHTS for Inhibitors of human tyrosyl-DNA phosphodiesterase 1 (TDP1): qHTS in cells in absence of CPT; DT40 Tdp1-/- hTDP1 cells, no CPT, ATP luminescence, 48 h; Potency, µM (series often up to 46.2 µM), for inactives: at the top dose activity change, negative = growth inhibition, usual class: inhibitors; 15% of 420,000 active; AID 686978, 2013; also: nearly all actives have a fitted effect of over 55% in size
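Stably hTDP1-transfected Tdp1-null chicken DT40 cells were treated with library compounds minus camptothecin and grown for at least 48 hr at 37 °C, after which cellular ATP was quantified by luminescence.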
HT1080 IDH1KD tx – qHTS for induction of synthetic lethality in tumor cells producing 2HG: qHTS for the HT-1080-IDH1KD cell line; 2% of 360,000 active; AID 686971, 2013; HT-1080 IDH1 knockdown viability, ATP luminescence, 48 h; Potency, µM (titrated, usually from 46.1 µM), without a hit: top-dose activity, negative = toxicity, hits mostly cytotoxic;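 also: 0% = DMSO wells and -100% = cell-free medium wells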
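Knockdown cells (IDH1KD HT-1080) received compounds 2 h after plating at 750 cells/well and were kept 48 h at 37 °C in 5% FBS RPMI. A CellTiter-Glo luminescence read gave % activity for curve fitting.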
TDP1 cell CPT – qHTS for Inhibitors of human tyrosyl-DNA phosphodiesterase 1 (TDP1): qHTS in cells in presence of CPT; 12% of 420,000 active; Potency, µM (doses to about 46.2 µM), for inactives: top-dose activity change, negative = growth inhibition, hits mostly inhibitors; chicken DT40 Tdp1-/-;hTDP1 cells + 20 nM CPT, ATP luminescence, 48 h; also: nearly all actives have a fitted effect of over 55% in size
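Chicken DT40 Tdp1-/- cells complemented with human TDP1, 400 cells/well, exposed to compounds plus 20 nM camptothecin for at least 48 h at 37 C; viability read as ATP content by CellTiter-Glo luminescence.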
KB-V1 MDR tox – qHTS assay for MDR1-selective chemotherapeutics: Primary screen using the drug-selected MDR subline cells KB-V1. AID 1347076, 2019. KB-V1 MDR cells viability, CellTiter-Glo, 72 h. 3.4% of 400,000 active. Potency, µM (titrated, usually from 46.1 µM), hits mostly cytotoxic; also: nearly all actives have a fitted effect of over 60% in size
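KB-V1 cells (P-gp-expressing MDR subline of KB-3-1) in phenol-red-free DMEM with 10% FBS were exposed to library compounds over a concentration series for 72 h at 37 degrees C. Viability read by CellTiter-Glo luminescence; concentration-effect curves fitted after normalization.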
KB-3-1 cytotox – qHTS assay for MDR1-selective chemotherapeutics: Primary screen using the parental adenocarcinoma cell KB-3-1. KB-3-1 viability, CellTiter-Glo ATP luminescence, 72 h. Potency, µM (series often up to 46.1 µM), actives largely listed as cytotoxic. 1.4% of 400,000 active. AID 1347075, 2019; also: nearly all actives have a fitted effect of over 60% in size
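Viability of parental KB-3-1 cells, measured by CellTiter-Glo luminescence, followed a 72 h incubation at 37 °C with pinned compounds in phenol-red-free DMEM containing 10% FBS.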
* hit, by the source's call; ! = not confirmed by another sample; [ ] = remark or other dose. Calls follow the shape of the dose curve; as a rule, active = well fitted curve in the direction sought with a large enough effect; inconclusive = small, poorly fitted or top-dose-only effect, or another doubt; inactive = no such curve, though single readings can be large; an effect the other way counts as inactive or inconclusive. Unless noted, % is scaled to controls: 0 for no effect and ±100 for the full control effect; potency is read from the fitted curve at half-maximal effect.

What do the screens show for `O=C(O)C(Cc1ccccc1)N1C(=O)C2C3CCC(C3)C2C1=O` (stereo not drawn)?
HT1080NT lethal: -5%; TDP1 cell noCPT: -6%; HT1080 IDH1KD tx: -5%; TDP1 cell CPT: -16%; KB-V1 MDR tox: inactive; KB-3-1 cytotox: inactive

Results for COCCn1c(SCC(=O)c2ccccc2)nc2cc(C(=O)NC3CCCC3)ccc2c1=O ?
TDP1 cell noCPT: -16%; TDP1 cell CPT: -1%; KB-V1 MDR tox: inactive; KB-3-1 cytotox: inactive

How did FC(F)(F)c1ccccc1Cc1c(-c2cccc(Cl)c2)nc2ccc(Cl)cn12 do in these assays?
HT1080NT lethal: 11%; TDP1 cell noCPT: inconclusive; HT1080 IDH1KD tx: 9%; TDP1 cell CPT: inconclusive; KB-V1 MDR tox: inactive; KB-3-1 cytotox: inactive

Results for COc1cc([N+](=O)[O-])cc(/C=N/NC(=O)c2cncc(Br)c2)c1O ?
HT1080NT lethal: -3%; TDP1 cell noCPT: 18µM*; HT1080 IDH1KD tx: -4%; TDP1 cell CPT: 4.6µM*; KB-V1 MDR tox: inconclusive; KB-3-1 cytotox: inconclusive

What do the screens show for `Cc1c(/C=C/C(=O)c2ccccc2)cnn1C`?
HT1080NT lethal: -2%; TDP1 cell noCPT: inconclusive; HT1080 IDH1KD tx: 1%; TDP1 cell CPT: inconclusive; KB-V1 MDR tox: inactive; KB-3-1 cytotox: inactive

Results for CC(CNC(=O)CC[C@H]1O[C@@H](n2cnc3c(NC(=O)c4ccccc4)ncnc32)[C@H](O)[C@@H]1O)c1ccccc1 (stereo partly drawn) ?
HT1080NT lethal: 8%; TDP1 cell noCPT: -7%; HT1080 IDH1KD tx: 12%; TDP1 cell CPT: -12%; KB-V1 MDR tox: inactive; KB-3-1 cytotox: inactive

Results for O=c1c2c(nc3c(-c4ccccc4)c[nH]n13)CCC2 ?
HT1080NT lethal: 11µM*; TDP1 cell noCPT: 16µM*; HT1080 IDH1KD tx: inconclusive; TDP1 cell CPT: inconclusive; KB-V1 MDR tox: inconclusive; KB-3-1 cytotox: inconclusive

What do the screens show for `O=C(NC1CCS(=O)(=O)C1)Oc1ccccc1` (stereo not drawn)?
HT1080NT lethal: 2%; TDP1 cell noCPT: 26µM*; HT1080 IDH1KD tx: 7%; TDP1 cell CPT: inconclusive; KB-V1 MDR tox: inactive; KB-3-1 cytotox: inactive

What do the screens show for `COc1cccc2cc(C(=O)OC(C)C(=O)c3ccc(C)cc3)c(=O)oc12` (stereo not drawn)?
HT1080NT lethal: 19%; TDP1 cell noCPT: 25%; HT1080 IDH1KD tx: 12%; TDP1 cell CPT: -15%; KB-V1 MDR tox: inactive; KB-3-1 cytotox: inactive

Results for COC(=O)c1ccc(OC)c(Cn2c(=O)n(-c3cccc(Cl)c3)c(=O)c3c4c(sc32)CN(C(C)=O)CC4)c1 ?
TDP1 cell noCPT: -12%; TDP1 cell CPT: 1%; KB-V1 MDR tox: inactive; KB-3-1 cytotox: inactive

What do the screens show for `Cc1cccc(N(C)c2ccc3cc(S(=O)(=O)N4CCCC4)ccc3n2)c1`?
HT1080NT lethal: -10%; TDP1 cell noCPT: 16µM*; HT1080 IDH1KD tx: -9%; TDP1 cell CPT: 16µM*!; KB-V1 MDR tox: inconclusive; KB-3-1 cytotox: inactive

What do the screens show for `COc1ccc(-c2nc3sc(CCNC(=O)c4ccccc4C)c(C)n3n2)cc1`?
TDP1 cell noCPT: inconclusive; TDP1 cell CPT: inconclusive; KB-V1 MDR tox: inactive; KB-3-1 cytotox: inactive

What do the screens show for `CCN(CC)C(=O)[C@H]1C[C@H](CC(=O)NC/C=C(\C)CCC=C(C)C)C(=O)N2CCc3c([nH]c4ccc(Cl)cc34)[C@]12C`?
HT1080NT lethal: 8%; TDP1 cell noCPT: inconclusive; HT1080 IDH1KD tx: 1%; TDP1 cell CPT: inconclusive; KB-V1 MDR tox: inactive; KB-3-1 cytotox: inconclusive

Results for O=C(Nc1ccc(CN2CCOCC2)cc1)c1ccc(Cl)cc1Cl ?
HT1080NT lethal: inconclusive; TDP1 cell noCPT: -11%; HT1080 IDH1KD tx: -8%; TDP1 cell CPT: -26%; KB-V1 MDR tox: inactive; KB-3-1 cytotox: inactive

Results for N#Cc1cccc(S(=O)(=O)N2CCN(S(=O)(=O)c3ccc4c(c3)OCCO4)CC2)c1 ?
TDP1 cell noCPT: -1%; TDP1 cell CPT: 11%; KB-V1 MDR tox: inactive; KB-3-1 cytotox: inactive

Results for Cc1ccc(S(=O)(=O)N2C[C@H]3N(C(=O)OC(C)C)N(C(=O)OC(C)C)C[C@H](OC(=O)NCc4ccco4)[C@@]3(O)C2)cc1 ?
HT1080NT lethal: 1%; TDP1 cell noCPT: 23µM*; HT1080 IDH1KD tx: 0%; TDP1 cell CPT: inconclusive; KB-V1 MDR tox: inactive; KB-3-1 cytotox: inactive

What do the screens show for `O=C(CC1C(=O)NC2CCCCC2N1C(=O)c1ccc([N+](=O)[O-])cc1)Nc1ccccc1` (stereo not drawn)?
HT1080NT lethal: 6%; TDP1 cell noCPT: 16µM*; HT1080 IDH1KD tx: 7%; TDP1 cell CPT: inconclusive; KB-V1 MDR tox: inactive; KB-3-1 cytotox: inactive

Results for COc1ccc2nc(Nc3nc4cc5c(cc4s3)OCO5)sc2c1 ?
HT1080NT lethal: -4%; TDP1 cell noCPT: 7.3µM*; HT1080 IDH1KD tx: -7%; TDP1 cell CPT: inconclusive; KB-V1 MDR tox: inactive; KB-3-1 cytotox: inactive

Results for COc1cc(CNc2ccc(N3CCCC3)cc2)cc(Cl)c1OC ?
HT1080NT lethal: 16µM*; TDP1 cell noCPT: 2.6µM*; HT1080 IDH1KD tx: inconclusive; TDP1 cell CPT: 2.3µM*; KB-V1 MDR tox: inconclusive; KB-3-1 cytotox: 12µM*

What do the screens show for `CN(Cc1ccccc1F)c1nc(-c2cccs2)nc2ccccc12`?
HT1080NT lethal: -16%; TDP1 cell noCPT: inconclusive; HT1080 IDH1KD tx: -14%; TDP1 cell CPT: inconclusive; KB-V1 MDR tox: inconclusive; KB-3-1 cytotox: inactive

What do the screens show for `Cc1ccc(C(=O)Nc2cccc(C(F)(F)F)c2)cc1NC(=O)c1ccno1`?
HT1080NT lethal: 3%; TDP1 cell noCPT: 12µM*; HT1080 IDH1KD tx: 5%; TDP1 cell CPT: inconclusive; KB-V1 MDR tox: inactive; KB-3-1 cytotox: inactive

Results for COc1ccc(-c2cc(=O)n(-c3ccc([N+](=O)[O-])cc3)[nH]2)cc1 ?
HT1080NT lethal: inconclusive; TDP1 cell noCPT: 16µM*; HT1080 IDH1KD tx: inconclusive; TDP1 cell CPT: inconclusive; KB-V1 MDR tox: inactive; KB-3-1 cytotox: inconclusive

What do the screens show for `CCC(CO)Oc1cc(NC(=O)c2ccc(C)cc2)c2ncn(C(C)C)c2c1` (stereo not drawn)?
HT1080NT lethal: 7%; TDP1 cell noCPT: inconclusive; HT1080 IDH1KD tx: 8%; TDP1 cell CPT: 23µM*; KB-V1 MDR tox: inactive; KB-3-1 cytotox: inactive
